These results are taken from the supplement of paper PMC11417369.

± gives the standard deviation of the averaged measurements. Whole data set: some 25,000 sequences, median “ln(normalized median fluorescence intensity)” near 10, cut for the highest 2% near 12. What follows is part of a selection rich in the highest values, with near analogues and random picks from the rest.

For the assay, the system named is PfAP2-G AP2 domain (GST-tagged). Kind of assay: gcPBM binding intensity (ln(normalized median fluorescence intensity)); higher = stronger DNA binding. Summed up: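 GST-tagged P. falciparum DNA-binding domains, expressed in E. coli (about 25 μg on average), were applied for 1 h to an Agilent 4 × 180k array of primer-extended double-stranded 36-bp intergenic genomic probes plus negative controls. The binding buffer was 1× PBS with 1% milk, 0.2 mg/ml BSA, 0.5% salmon testes DNA and 0.03% Triton X-100. Bound protein was detected with Alexa488 anti-GST antibody and scanned at 488 nm. Binding intensity is the highest Masliner-normalised natural-log median intensity across replicate spots of either probe orientation.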
For the sequence “ATAAGGAAGGGATGCACACAAAAGGGTACATAAGAA [CACACA_site4006]”, the “gcPBM binding intensity (ln)” value came out at 11.4 ± 0.71.
The same measure for “ATAAAAATAAATAAATGTACATATATATATATATAT [XGTACX_site1277]”: 11.1 ± 0.58; for “ATATATATATATATATGTACATATGTTAATCTGCAT [XGTACX_site1068]”: 11.2 ± 0.7.
Regarding “AGTAATAAATTTTATACATGCATAAAAAAAAAAAAA [TGCATGCA_site661]”, the “gcPBM binding intensity (ln)” value was determined as 9.72 ± 0.27.
Next, “TTTTTTGCTAAGTGTACACAAATGTTTATTAATTTA [CACACA_site5859]”: 11.7 ± 1.
Next, “ATATATAACGGGCACACACACATTTACGTATGAATA [CACACA_site1833]”: 10.7 ± 0.43.
The same measure for “ATATATATATATATATGTACTTATTTATTTTATATA [XGTACX_site8810]”: 11.5 ± 1.1.
For “ATTTTTTTTTTTATTTTCTTTGAGATTATCTTAATT [CACACA_negctrl_site1209]”, the “gcPBM binding intensity (ln)” value was 9.78 ± 0.14.
Regarding “AAAAGTATAATAAATTGTACTAACAAATATTTATGT [XGTACX_site7721]”, the “gcPBM binding intensity (ln)” value was 10.9 ± 0.56.
Turning to “ATAATAAATTCTACGCGTACAAAACCATGAACATTA [XGTACX_site7505]”, the “gcPBM binding intensity (ln)” value stood at 11.7 ± 1.1.
In the case of “ATTTTTTTATTTTTGTGTACTTATAAGAATATTAAT [XGTACX_site4850]”, the “gcPBM binding intensity (ln)” value was found to be 11.7 ± 1.1.
Next, “AACACTACATAAAACTGTACAATAGTATTTTATTAT [XGTACX_site996]”: 10.9 ± 0.49; “AAACAACATGGACACGCACACACAAAAAAAGCATGC [CACACA_site73]”: 11 ± 0.48.
In the case of “TTTATTGAACGTACACATATATATATGTATATATTT [TGCATGCA_negctrl_site141]”, the “gcPBM binding intensity (ln)” value was found to be 11.3 ± 0.88.
With “ATGACATATAAATATACACACATACGTAAGTATATT [CACACA_site5058]”, the “gcPBM binding intensity (ln)” value was 9.96 ± 0.11.
For the sequence “AAAAAAAAAATTAAAAGTACAGAAAATAAATAAATA [XGTACX_site7470]”, the “gcPBM binding intensity (ln)” value is 11.4 ± 0.82.
As to “AAAGACAAAAGGAATTGTACATAATATATAAAATAT [XGTACX_site2923]”, the “gcPBM binding intensity (ln)” value is 10.8 ± 0.54.
Take “TGCCTATGACATGAATGTACATTAAAATTAAATAAA [XGTACX_site7126]”: the “gcPBM binding intensity (ln)” value amounted to 10.8 ± 0.52.
Next, “TATTTTAATTTTTGTTGTACGCAAATGTGAGGGCAT [XGTACX_site4663]”: 11.7 ± 1.2; “ATATGACGTAGTGGTGTACACACATGGTACCTTTAT [CACACA_site8436]”: 11.9 ± 1.1.
For the sequence “ATATATATACTGTGTACACAAATATATATTATATAT [CACACA_site6104]”, the “gcPBM binding intensity (ln)” value came out at 11.6 ± 0.84.
Consider “TTATATATTTTTATGTGTACTTATATATATATATAT [XGTACX_site6211]”, for which the “gcPBM binding intensity (ln)” value amounted to 11.7 ± 1.1.
With “ACTTCAAAAATAAACTGTACGTAAAAAAAAAAAAAA [XGTACX_site795]”, the “gcPBM binding intensity (ln)” value came out at 11.5 ± 1.
The same measure for “TATATATATATATATAGTACGCACACATAGTTGCAA [XGTACX_site5875]”: 11.1 ± 0.67; for “ATATAAACACTGAATGCATGCACATATATATATATA [TGCATGCA_site940]”: 10.2 ± 0.26.
Next, “AATATTTATATTTAGTGTACAGAAATAAAAAAAAAA [XGTACX_site6066]”: 11.3 ± 0.93; “TTATATATTAATAGTAGTACTATATTGAATCACCCC [XGTACX_site2868]”: 11.3 ± 0.85.
Next, “CTATACATATTATATAGTACTTTATTATTATGACTA [XGTACX_site1382]”: 10.8 ± 0.45; “TTTTTTTTTTTAAAATGTACACGTAATTACATATAT [XGTACX_site752]”: 11.4 ± 0.95; “ATATCTTCACTTATATGTACTTACATTTTTTTTTTT [XGTACX_site8696]”: 11.4 ± 0.81.
Turning to “AATAATAACTGTAGGTGTACGTAAAAAAAAAATTAT [XGTACX_site3133]”, the “gcPBM binding intensity (ln)” value came to 11.7 ± 0.96.
Next, “TTTATTATTATATTATTTTAATTTTTCTTTAGTACA [GTGCAC_negctrl_site392]”: 10.29 ± 0.099; “AAAAAAAATTAAATAAATAAATATACACATATATAT [GTGCAC_negctrl_site394]”: 9.47 ± 0.26.
As to “TTATATTTTATTATGTGTACGTATATAATATAATAT [XGTACX_site6230]”, the “gcPBM binding intensity (ln)” value came to 11.6 ± 0.97.
The same measure for “TTATACATATTTATATGTACGTAATATAATATTAAT [XGTACX_site6520]”: 11.3 ± 0.91; for “TTCTTATTTTATATTTCACACATTTTTACTATACTT [CACACA_site5817]”: 10.08 ± 0.071; for “TTATAATAATATAATACATGCATATATATTTAAATA [TGCATGCA_site903]”: 9.62 ± 0.12.
For “TAAAATAATACAAAATGTACAAAATTTACAAAATGT [XGTACX_site3541]”, the “gcPBM binding intensity (ln)” value worked out at 10.5 ± 0.28.
With “AAAAAAAAAAAGTACACACATACATATAAATATATA [CACACA_site1809]”, the “gcPBM binding intensity (ln)” value turned out to be 11.6 ± 0.95.
As to “GACATTAATTATTTGACACACGACTGGGTGGTGATT [CACACA_site306]”, the “gcPBM binding intensity (ln)” value is 10.09 ± 0.021.
The same measure for “TTTAAAGTAATAAAGTGTACAAAAATAAATTCAGCT [XGTACX_site8651]”: 11.2 ± 0.67; for “ACTTGACACGGACACACACACATATATAAAAAAAAA [CACACA_site4576]”: 11.2 ± 0.91.
“TATGATTTTAATGAAACACACAATTTTATGTTAATA [CACACA_site311]”: the “gcPBM binding intensity (ln)” value turned out to be 9.82 ± 0.11.
Next, “AGAGTATATATATATGCATGCATATCTCATATTTAT [TGCATGCA_site509]”: 9.71 ± 0.13.
“TTAAAAAAAAAAAAAAGTACATAAGTATATATAATA [XGTACX_site4295]”: the “gcPBM binding intensity (ln)” value came out at 11.7 ± 1.
With “ACAGACGTTCAAAGGTGTACGCAAAATGAATAATAT [XGTACX_site7565]”, the “gcPBM binding intensity (ln)” value was 11.6 ± 1.
Turning to “GTCGCCAAAAGGTGTACACATAATGCATTATCATAA [CACACA_site6112]”, the “gcPBM binding intensity (ln)” value is 11.7 ± 0.88.
The same measure for “TATATATAATATAGTGCATGTAAAAAATAAACCATG [TGCATGCA_site932]”: 10.2 ± 0.16; for “AAAGAAAATAGGTGTACACATAATAAATACAGCTAT [CACACA_site5917]”: 11.7 ± 1.1; for “AATTTTTCATCAAGTTGTACAATTATTTGTTTGTTT [XGTACX_site3113]”: 11.3 ± 0.73.
For the sequence “AATGTACAAATACGTACACACATATATATATATATA [CACACA_site1542]”, the “gcPBM binding intensity (ln)” value was 11.6 ± 0.93.
With “TATACATATAAATTGTGTACACATATATATATATTT [XGTACX_site7875]”, the “gcPBM binding intensity (ln)” value was found to be 11.6 ± 0.92.
In the case of “TATTTTAACATTAGGTGTACATACAAAAATAAAAAT [XGTACX_site8577]”, the “gcPBM binding intensity (ln)” value is 11.6 ± 0.93.
For the sequence “CTACACACTTATAAATGTACAGGATTTAAGTATATG [XGTACX_site8245]”, the “gcPBM binding intensity (ln)” value stood at 10.9 ± 0.49.
As to “AATTTCATTTTTAGAAGTACATTTATATTAAAAATC [XGTACX_site2888]”, the “gcPBM binding intensity (ln)” value came to 11.2 ± 0.95.
Next, “ATATATTTATATTTGTGTACATATTTATTATATTTA [XGTACX_site404]”: 11.5 ± 0.67.
